Assay [1] is described as follows: qHTS assay to identify small molecule antagonists of the estrogen receptor beta (ER-beta) signaling pathway - cell viability counter screen (AID 1259382; active means well fitted curve in the direction sought with a large enough effect in the repeat runs; an effect the other way counts as inactive or inconclusive;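 further: HEK293T cells carrying ER-beta-UAS-bla reporter stimulated with estradiol; series mostly up to about 92 µM; nearly all actives have a fitted effect of over 55% in size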). In a few lines:
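ER-beta-UAS-bla HEK293T cells (2,000/well, 2% charcoal-stripped FBS) were pre-incubated 6 hr at 37C, then given compound plus 1nM final 17-beta-estradiol for 16 hr. Viability was read in the same wells by CellTiter-Glo luminescence after 30 min at room temperature.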

Assay [2] concerns the target Estrogen receptor (Homo sapiens) (UniProt P03372). Put plainly: qHTS assay to identify small molecule agonists of the estrogen receptor alpha (ER-alpha) signaling pathway in the presence of an antagonist (AID 1259383). Further: nearly all actives have a fitted effect of over 15% in size. Further: potency means the concentration at half of the fitted maximal effect. The essentials:
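VM7Luc4E2 cells (endogenous full-length ER-alpha, 4×ERE-luciferase) were precultured 5 days in phenol red-free medium with 10% charcoal-stripped FBS, given 10.0nM ICI-182,780 (final), then treated with compounds at 15 concentrations for 22hr at 37C; luminescence read with ONE-Glo.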
Background: In qHTS, concentration-response curves come from the screen itself.

A short description of assay [3]: qHTS assay to identify small molecule agonists or antagonists of the thyroid stimulating hormone receptor (TSHR) signaling pathway - wild type cell line counter screen (AID 1259384). The essentials: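 Counter screen in untransfected Hek293: compounds (15-point titration, triplicate) plus phosphodiesterase inhibitor Ro20-1724 added after 18 h plating; 30 min RT. Intracellular cAMP via competitive d2/cryptate immunoassay, 1 h incubation.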

For assay [4], the target named is Thyrotropin receptor (Homo sapiens) (UniProt P16473). Kind of assay: qHTS assay to identify small molecule antagonists of the thyroid stimulating hormone receptor (TSHR) signaling pathway (AID 1259385). Further: nearly all actives have a fitted effect of over 20% in size. The essentials: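 Antagonist mode: compound-treated TSHR-expressing HEK293 cells were stimulated with 1.5 ng/mL TSH (final) in presence of Ro20-1724 for 30 min at RT. HTRF cAMP detection after 1 h; each compound tested at 15 concentrations, triplicate.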

Assay [5] in a line: qHTS assay to identify small molecule agonists of the estrogen receptor alpha (ER-alpha) signaling pathway in the presence of an antagonist - cell viability counter screen (AID 1259386; active means well fitted curve in the direction sought with a large enough effect in the repeat runs; an effect the other way counts as inactive or inconclusive;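 further: series mostly up to about 92 µM; cells exposed to compounds for 22 h at 37 °C before the viability read; nearly all actives have a fitted effect of over 30% in size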). The essentials: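 VM7Luc4E2 cells (endogenous full-length ER-alpha, 4×ERE-luciferase) were held 5 days in phenol red-free medium with 10% charcoal-stripped FBS, plated, then given 10.0nM ICI-182,780 and compounds at 15 concentrations for 22hr at 37C; viability read by CellTiter-Fluor fluorescence.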

The target in assay [6] is Progesterone receptor (Homo sapiens) (UniProt P06401). Put plainly: qHTS assay to identify small molecule agonists of the progesterone receptor (PR) signaling pathway (AID 1346784). Further: nearly all actives have a fitted effect of over 30% in size. Further: potency means the concentration at half of the fitted maximal effect. In a few lines: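 Compounds were tested for PR agonism in HEK 293T cells bearing a beta-lactamase gene under UAS control. Treatment lasted 16 hr at 37C; signal came from fluorescence of a FRET substrate.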

Assay [7] in a line: qHTS assay to identify small molecule antagonists of the progesterone receptor (PR) signaling pathway - cell viability counter screen (AID 1346798; active means well fitted curve in the direction sought with a large enough effect in the repeat runs; an effect the other way counts as inactive or inconclusive; further: series mostly up to about 92 µM; nearly all actives have a fitted effect of over 50% in size). In a few lines: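 Following a 4 hr attachment, PR-UAS-bla HEK293T cells in charcoal-stripped FBS medium were exposed to compounds with R5020 for 16 hr; CellTiter-Glo was added and luminescence read after 30 min at room temperature.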

Assay [8] is described as follows: qHTS assay to identify small molecule agonists of the progesterone receptor (PR) signaling pathway - cell viability counter screen (AID 1346799). Further: nearly all actives have a fitted effect of over 45% in size. The essentials: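 Here, 3,000 PR-UAS-bla HEK293T cells per well were treated with compounds for 16 hr after a 6 hr preincubation at 37C and 5% CO2; cell viability is the CellTiter-Glo luminescence signal.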
Assay [9] is described as follows: qHTS assay to identify small molecule antagonists of the TGF-beta/Smad signaling pathway - cell viability counter screen (AID 1346824; active means well fitted curve in the direction sought with a large enough effect in the repeat runs; an effect the other way counts as inactive or inconclusive; further: nearly all actives have a fitted effect of over 50% in size). In a few lines:
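Cytotoxicity counter-screen run in the same wells as the beta-lactamase Smad reporter read: CellTiter-Glo luminescence after 30 min at room temperature. HEK 293T SBE-bla cells had 5 hr compound exposure at 37 C with TGF-beta1 (0.25 ng/mL stock).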

For assay [10], the target named is Progesterone receptor (Homo sapiens) (UniProt P06401). Kind of assay: qHTS assay to identify small molecule antagonists of the progesterone receptor (PR) signaling pathway (AID 1346795; active means well fitted inhibition curve with a large enough effect in the signal ratio in the repeat runs, not every such curve was filed as active; the % refers to the signal ratio). The essentials:
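In HEK293T cells bearing the PR-UAS-bla reporter, compound effects on promegestone-driven (1 nM) beta-lactamase expression are assessed after 16 hr using a fluorescent FRET substrate incubated 2 hr at room temperature.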

Each structure is given as a SMILES string. Values without a mark were called inactive. Records with an inconclusive call do not appear. The source made the active and inactive calls. Unless noted, the call rests on the fitted dose curve.

Progesterone receptor (Homo sapiens), sequence (P06401 whole entry, looked up): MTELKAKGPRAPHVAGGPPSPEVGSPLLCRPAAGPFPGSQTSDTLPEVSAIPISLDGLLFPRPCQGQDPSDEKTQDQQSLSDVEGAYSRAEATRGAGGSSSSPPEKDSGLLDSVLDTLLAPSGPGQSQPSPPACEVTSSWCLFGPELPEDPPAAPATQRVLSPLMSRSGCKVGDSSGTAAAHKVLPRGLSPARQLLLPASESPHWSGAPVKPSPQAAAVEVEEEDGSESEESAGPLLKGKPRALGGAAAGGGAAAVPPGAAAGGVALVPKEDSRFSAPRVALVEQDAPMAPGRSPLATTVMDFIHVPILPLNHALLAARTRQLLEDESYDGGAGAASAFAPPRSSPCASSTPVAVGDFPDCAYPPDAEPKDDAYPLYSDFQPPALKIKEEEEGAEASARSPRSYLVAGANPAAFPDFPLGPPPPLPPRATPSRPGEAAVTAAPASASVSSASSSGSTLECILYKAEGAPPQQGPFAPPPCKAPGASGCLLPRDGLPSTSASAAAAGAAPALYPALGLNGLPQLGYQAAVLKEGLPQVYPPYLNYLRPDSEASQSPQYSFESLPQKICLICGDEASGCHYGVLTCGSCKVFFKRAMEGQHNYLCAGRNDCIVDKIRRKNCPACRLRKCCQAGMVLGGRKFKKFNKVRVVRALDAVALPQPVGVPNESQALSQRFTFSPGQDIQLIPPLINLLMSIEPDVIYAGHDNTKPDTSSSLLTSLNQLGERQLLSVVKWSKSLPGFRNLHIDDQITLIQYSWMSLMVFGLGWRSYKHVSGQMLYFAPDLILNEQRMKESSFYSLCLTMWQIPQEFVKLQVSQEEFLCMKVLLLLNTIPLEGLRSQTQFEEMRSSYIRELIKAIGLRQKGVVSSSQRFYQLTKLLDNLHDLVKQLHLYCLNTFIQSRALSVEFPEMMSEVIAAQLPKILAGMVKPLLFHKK
Estrogen receptor (Homo sapiens), sequence (P03372 whole entry, looked up): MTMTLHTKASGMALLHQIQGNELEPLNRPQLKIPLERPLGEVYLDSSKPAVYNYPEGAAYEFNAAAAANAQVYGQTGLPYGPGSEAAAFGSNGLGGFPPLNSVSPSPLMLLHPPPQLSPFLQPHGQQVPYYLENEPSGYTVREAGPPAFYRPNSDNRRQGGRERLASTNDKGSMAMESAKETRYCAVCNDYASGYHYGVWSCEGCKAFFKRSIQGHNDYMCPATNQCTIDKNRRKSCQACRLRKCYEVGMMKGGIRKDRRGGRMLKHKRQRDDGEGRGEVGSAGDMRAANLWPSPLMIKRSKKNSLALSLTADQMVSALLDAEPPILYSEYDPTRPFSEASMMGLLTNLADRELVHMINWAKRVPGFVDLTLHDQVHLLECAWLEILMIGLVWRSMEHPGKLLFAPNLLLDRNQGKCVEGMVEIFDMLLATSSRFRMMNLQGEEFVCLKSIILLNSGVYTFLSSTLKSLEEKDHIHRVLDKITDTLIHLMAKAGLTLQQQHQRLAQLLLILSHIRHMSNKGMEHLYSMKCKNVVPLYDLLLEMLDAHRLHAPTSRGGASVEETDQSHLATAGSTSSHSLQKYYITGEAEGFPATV
Thyrotropin receptor (Homo sapiens), sequence (P16473 whole entry, looked up): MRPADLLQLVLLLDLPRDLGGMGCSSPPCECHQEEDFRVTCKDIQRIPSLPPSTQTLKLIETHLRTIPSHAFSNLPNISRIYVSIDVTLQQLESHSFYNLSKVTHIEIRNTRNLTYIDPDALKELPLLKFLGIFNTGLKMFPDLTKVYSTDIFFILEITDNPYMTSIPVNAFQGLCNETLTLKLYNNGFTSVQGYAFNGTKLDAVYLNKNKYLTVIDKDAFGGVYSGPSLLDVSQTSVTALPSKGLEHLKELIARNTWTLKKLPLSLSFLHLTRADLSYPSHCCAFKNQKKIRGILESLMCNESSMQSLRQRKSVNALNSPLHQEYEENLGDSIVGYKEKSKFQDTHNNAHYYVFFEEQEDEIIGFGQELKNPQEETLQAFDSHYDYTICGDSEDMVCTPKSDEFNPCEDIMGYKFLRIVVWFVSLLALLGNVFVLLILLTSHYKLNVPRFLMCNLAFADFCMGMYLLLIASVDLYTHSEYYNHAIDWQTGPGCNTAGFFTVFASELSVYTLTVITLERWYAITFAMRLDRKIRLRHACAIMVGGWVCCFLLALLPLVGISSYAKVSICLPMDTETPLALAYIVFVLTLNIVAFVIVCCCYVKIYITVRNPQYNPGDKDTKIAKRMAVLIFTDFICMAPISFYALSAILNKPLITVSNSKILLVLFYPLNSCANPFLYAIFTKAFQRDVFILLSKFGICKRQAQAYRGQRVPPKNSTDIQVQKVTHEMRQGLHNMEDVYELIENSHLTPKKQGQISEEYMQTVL

Regarding `C=C(C)c1cccc(C(C)(C)N=C=O)c1`, the call in assay [1], in [3], in assay [4], in assay [5], in [7] and in assay [8] was inactive. In [9], the compound was classed as inactive. Moreover, the Potency entry in assay [2] and in assay [6] was “inactive” each time.

As for `C/C=C(\C)C(C)=O`, the outcome in [1], in assay [3], in assay [4], in [5], in [7] and in assay [8] was inactive. Besides, in assay [9], the outcome was inactive. Further, the Potency result in assay [2] and in assay [6] was “inactive” throughout.

As to `Cc1c(Cl)cccc1Cl`, the outcome in assay [1], in [3], in assay [4], in assay [5] and in assay [9] was inactive. Moreover, the Potency entry in [2] and in [6] was “inactive” throughout.

For the compound `O=C1OCCO1`, the outcome in assay [1], in [3], in assay [4], in assay [5], in assay [7] and in assay [8] was inactive. In assay [9], the compound was classed as inactive. The Potency entry in assay [2] and in assay [6] was “inactive” each time.

As for `C=CCSSCCC`, the call in [1], in assay [3], in assay [4], in assay [5], in assay [7] and in assay [9] was inactive. Besides, the Potency entry in assay [2], in assay [6] and in [10] was “inactive” in each case.

Take `CC(C)OC(=O)OCOP(=O)(CO[C@H](C)Cn1cnc2c(N)ncnc21)OCOC(=O)OC(C)C`: the call in assay [1], in [3], in assay [4], in assay [5], in assay [7] and in [9] was inactive. The Potency entry in assay [2], in assay [6] and in [10] was “inactive” each time.

As for `CCC/C=C(\C=O)CC`, the compound was called inactive in assay [1], in [3], in assay [4], in [5], in assay [7] and in assay [8]. Further, the result in [9] was inactive. The Potency entry in assay [2] and in assay [6] was “inactive” throughout.

As for `CCC(=O)Oc1ccc2c(c1)CC[C@@H]1[C@@H]2CC[C@@]2(C)[C@H]1C[C@@H](OC(=O)CC)[C@@H]2OC(=O)CC`, the outcome in assay [1], in assay [3], in assay [4], in [5], in [7] and in assay [8] was inactive. For the same compound, the outcome in assay [9] was inactive. Moreover, the Potency in [2] is 75 nM (active). Besides, the Potency entry in assay [6] was “inactive”.

`CC(=O)CCC1=C(C)CCCC1(C)C`: the call in [1], in assay [3], in assay [4], in assay [5], in assay [7] and in [8] was inactive. Moreover, the call in assay [9] was inactive. The Potency entry in [2] and in [6] was “inactive” in each case.

With `CO/N=C(/C(=O)N[C@@H]1C(=O)N2C(C(=O)[O-])=C(C[n+]3ccn4ncccc43)CS[C@H]12)c1nsc(N)n1`, the compound was classed as inactive in [1], in assay [3], in assay [4], in assay [5], in assay [7] and in [8]. Further, in assay [9], the call was inactive. Besides, the Potency entry in assay [2] and in assay [6] was “inactive” throughout.

In the case of `O=C(O)c1cc2ccccc2nc1C(=O)O`, the compound was called inactive in [1], in assay [3], in assay [4], in [5], in assay [7] and in assay [8]. In assay [9], the compound was classed as inactive. For the same compound, the Potency entry in assay [2] and in [6] was “inactive” throughout.

`CCO`: the result in assay [1], in assay [3], in assay [4], in assay [5], in [7] and in assay [8] was inactive. For the same compound, the call in assay [9] was inactive. Moreover, the Potency result in assay [2] and in assay [6] was “inactive” in each case.

Regarding `O=C[O][Al]([O]C=O)[O]C=O`, the outcome in [1], in assay [3], in [4], in assay [5], in [7] and in [8] was inactive. Also, the compound was called inactive in [9]. The Potency result in assay [2] and in assay [6] was “inactive” each time.

Consider `CCCC(=O)OC/C=C(\C)CCC=C(C)C`, for which the compound was classed as inactive in [1], in assay [3], in assay [4], in assay [5], in [7] and in [9]. In addition, the Potency entry in assay [2], in [6] and in assay [10] was “inactive” each time.

Turning to `OCC1CCC(CO)CC1` (stereo not drawn), the compound was classed as inactive in assay [1], in assay [3], in [4], in [5], in [8] and in [9]. Further, the Potency entry in assay [2], in assay [6] and in [10] was “inactive” throughout.

Consider `C=CCCCCCCCCC(=O)OCCCC`, for which the outcome in [1], in assay [3], in assay [4], in [5], in [8] and in assay [9] was inactive. Further, the Potency result in assay [2], in assay [6] and in [10] was “inactive” each time.

As to `O=C(O)[C@H](O)c1ccccc1`, the outcome in assay [1], in assay [3], in assay [4], in [5], in [7] and in assay [8] was inactive. For the same compound, the outcome in assay [9] was inactive. In addition, the Potency entry in assay [2] and in assay [6] was “inactive” throughout.

`O=C(CCCCC(=O)Nc1c(I)cc(I)c(C(=O)O)c1I)Nc1c(I)cc(I)c(C(=O)O)c1I`: the compound was called inactive in [1], in [3], in assay [4], in [5], in [8] and in assay [9]. Besides, the Potency result in assay [2], in [6] and in [10] was “inactive” throughout.

Regarding `CCCCOCCOC(=O)COc1ccc(Cl)cc1Cl`, the compound was called inactive in [1], in [3], in assay [4], in [5], in assay [7] and in assay [8]. For the same compound, the result in assay [9] was inactive. The Potency result in [2] and in [10] was “inactive” each time.

Take `C[C@]12CCC(=O)C=C1CC[C@H]1[C@@H]3CC[C@](O)(C(=O)CO)[C@@]3(C)C[C@H](O)[C@@]12F`: the compound was classed as inactive in assay [1], in assay [3], in [4], in [5], in [7] and in [9]. The Potency result in [2] and in [10] was “inactive” throughout. Besides, in [6], the Potency was 1680 nM (active).

On to `CC(C)C1OCCN1CCOC(=O)NCCCCCCNC(=O)OCCN1CCOC1C(C)C` (stereo not drawn), for which the result in [1], in assay [3], in assay [4], in assay [5], in [7] and in assay [8] was inactive. Also, the outcome in assay [9] was inactive. The Potency entry in assay [2] and in [6] was “inactive” throughout.

Regarding `COC(=O)CCCCC(=O)O`, the outcome in assay [1], in assay [3], in [4], in assay [5], in assay [7] and in assay [8] was inactive. In assay [9], the compound was classed as inactive. In addition, the Potency result in [2] and in [6] was “inactive” each time.

Consider `CCN1CCCC1CN` (stereo not drawn), for which the compound was classed as inactive in [1], in assay [3], in assay [4], in assay [5], in assay [7] and in [9]. The Potency result in assay [2], in assay [6] and in assay [10] was “inactive” throughout.

For `CCCCOC(=O)[C@H](C)O`, the call in assay [1], in [3], in assay [4], in assay [5], in assay [8] and in assay [9] was inactive. The Potency result in assay [2], in [6] and in assay [10] was “inactive” throughout.

Regarding `CN(C)CCN(C)CCO`, the call in assay [1], in [3], in assay [4], in assay [5], in [7] and in assay [8] was inactive. In assay [9], the outcome was inactive. The Potency entry in assay [2], in assay [6] and in [10] was “inactive” in each case.

On to `Cc1c(NC(=O)c2cccnc2)c(=O)n(-c2ccccc2)n1C`, for which the call in assay [1], in [3], in assay [4], in assay [5], in [7] and in assay [8] was inactive. The result in assay [9] was inactive. Further, the Potency result in [2] and in assay [6] was “inactive” each time.

For the origin of these results see PubChem BioAssay (Tox21).
